Data reported in PubChem BioAssay AID1211 (NMMLSC, 2008).
A number with no mark means an inactive call. Active and inactive are the calls of the source. How the calls were made is not given here.

biological target: Estrogen receptor (Homo sapiens) (UniProt P03372); test: ERalpha ligand binders by competition, primary screen, cell-based, Cos7 ERalpha-GFP, flow cytometry (AID 1211); conditions: fluorescent ligand competition, at 10 µM, active compounds read high;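 further: 0% = DMSO vehicle wells and 100% = no E2-Alexa633 signal left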
Sequence (P03372 whole entry, looked up): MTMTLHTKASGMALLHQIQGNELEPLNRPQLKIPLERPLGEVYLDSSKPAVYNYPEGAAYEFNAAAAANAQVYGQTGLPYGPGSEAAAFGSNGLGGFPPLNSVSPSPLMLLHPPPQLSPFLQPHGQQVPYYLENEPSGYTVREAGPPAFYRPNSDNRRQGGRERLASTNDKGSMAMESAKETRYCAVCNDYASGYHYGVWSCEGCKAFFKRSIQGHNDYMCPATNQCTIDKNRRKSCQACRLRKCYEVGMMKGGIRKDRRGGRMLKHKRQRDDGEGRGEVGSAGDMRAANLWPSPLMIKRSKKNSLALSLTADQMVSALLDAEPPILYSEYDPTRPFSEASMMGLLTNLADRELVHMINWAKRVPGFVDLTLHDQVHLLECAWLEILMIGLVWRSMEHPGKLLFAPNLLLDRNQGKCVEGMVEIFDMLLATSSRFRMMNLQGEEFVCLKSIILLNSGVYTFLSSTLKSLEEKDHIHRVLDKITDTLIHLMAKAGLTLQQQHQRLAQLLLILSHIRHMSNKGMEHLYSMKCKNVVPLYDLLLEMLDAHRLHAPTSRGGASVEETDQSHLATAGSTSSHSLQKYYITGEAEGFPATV

SMILES	inhibition of ligand binding
Cc1ccc2c(c1C)NC(C(=O)O)C1CC=CC21 (centres undefined)	0%
CCOc1cc2c(c([N+](=O)[O-])c1)NC(c1ccccc1)C1CC=CC21 (centres undefined)	12%
Cc1cc(C(C)CO)cc(C(C)(C)C)c1O (centres undefined)	21%
Cc1ccc2c(c1)C1C=CCC1C(C(=O)O)N2 (centres undefined)	0%
COc1cccc(-c2cc(C(=O)Nc3cc(C)nn3-c3ccccc3)no2)c1	30%
Cc1c(Cc2ccccc2)c(=O)n2c([nH]c3ccccc32)c1C#N	5%
CCOc1cc2c(c([N+](=O)[O-])c1)NC(c1ccc(Br)cc1)C1CC=CC21 (centres undefined)	0%
CCOc1ccc(NS(=O)(=O)c2ccc3c(c2)[C@H]2C=CC[C@H]2[C@@H](c2ccc(C(=O)O)cc2)N3)cc1	66% (active)
COc1cc2c(c([N+](=O)[O-])c1)NC(c1ccc(Br)cc1)C1CC=CC21 (centres undefined)	0%
COc1cc(C2CC(=O)Nc3c2ccc2ccccc32)cc(Cl)c1O (centres undefined)	0%
CCc1cc2c3c(c(=O)oc2cc1OCC(=O)O)CCCC3	10%
Cc1ccn2c(NCc3ccc4c(c3)OCO4)c(-c3ccc(O)cc3)nc2c1	32%
Cc1ccc(OCc2ccoc2C(=O)O)cc1C	0%
COc1ccc(Oc2ccc3c(c2)c2c4n3CCNC4CCC2)cc1 (centres undefined)	0%
CCc1cc2c3c(c(=O)oc2cc1OCC(=O)OC)CCCC3	3%
Oc1ccc(C=Nc2ccc(N3CCOCC3)cc2)c(O)c1	30%
CCCCc1cc(=O)oc2c(C)c(O)ccc12	0%
Cc1sc2ncnc(NCc3ccco3)c2c1C	0%
CCc1cc2c3c(c(=O)oc2cc1OC)CCCC3	0%
CC1(C)Cc2[nH]c3ccccc3c2C(C)(C)N1	6%

SMILES	inhibition of ligand binding
CC(=O)Oc1ccc2c(c1)CCC1C2C(O)CC2(C)C(=O)CCC12 (centres undefined)	15%
CSC(=O)CNC1(Cc2ccc(O)cc2)CCCCC1	11%
CCOc1ccc(NS(=O)(=O)c2ccc3c(c2)[C@H]2C=CC[C@H]2[C@@H](c2cccc([N+](=O)[O-])c2)N3)cc1	0%
O=C(O)c1ccc([N+](=O)[O-])c2c1NC(c1ccccc1)C1CC=CC21 (centres undefined)	100% (active)
O=C(O)c1cc(Cl)c2c(c1)[C@@H]1C=CC[C@@H]1[C@H](c1ccc(S(=O)(=O)N3CCOCC3)cc1)N2	42%
COc1cc([N+](=O)[O-])cc2c1NC(c1ccccc1)C1CC=CC21 (centres undefined)	0%
O=[N+]([O-])c1cc(/C=N/N2CCN(C3c4ccccc4-c4ccccc43)CC2)ccc1Cl	21%
O=C(COC(=O)C1CC2C=CC1C2)NCc1ccco1 (centres undefined)	16%
C=CCn1c(COc2ccccc2F)nnc1SCC(=O)NC(=O)NCc1ccco1	11%
COc1cc([C@@H]2Nc3ccc(S(=O)(=O)Nc4ccccc4F)cc3[C@@H]3C=CC[C@@H]32)cc(OC)c1OC	5%
Cc1ccc2c(c1)[C@H]1OCC[C@H]1[C@@H](c1ccncc1)N2	34%
COc1cc([N+](=O)[O-])cc2c1NC(c1ccccc1Cl)C1CC=CC21 (centres undefined)	0%
CCCCc1cc2c(=O)c(-c3ccccn3)coc2cc1O	1%
CC(C)C1Nc2ccc(C(=O)O)cc2C2C=CCC21 (centres undefined)	36%
COc1cccc(C2NCCc3cc(OC)c(OC)cc32)c1 (centres undefined)	10%
Nc1ccc2nc3n(c(=O)c2c1)CCC3	34%
COc1cc2c(cc1OC)CC(C)(C)N(Cc1ccco1)C2	0%
CC1CCN(Cc2c(O)ccc3c4c(c(=O)oc23)CCC4)CC1	0%
O=C(O)c1cc(-c2ccc(O)cc2)nc2ccccc12	5%
